In all, about 68,000 compounds went through this assay and about 2,700 (4%) showed an effect of 50% or more. This is one part of a sample in which strong results are shown more often than they occur.

This experiment relates to Plasmodium berghei. The experiment is described as follows: Screen against P. berghei liver stage (PbLuc), transformed with Luciferase, at 2uM. The format is functional, HepG2. As to conditions: tested at 2 uM.
With `O=C(NC1CC1)c1cc(NC(=O)N2CCSCC2)ccc1Cl`, the INHIBITION is on record as 31.51%.

Regarding `C=C/C=c1\c(=C/C)oc2c(NCc3ccccc3)nc(C)nc12`, the INHIBITION is listed as 51.36%.

With `Cc1nc(NCc2ccccc2)cc(C(C)Cn2nc(C)c(C)c2C)n1` (centres undefined), the INHIBITION is on record as -30.88%.

As to `COCC(=O)N[C@H]1C[C@@H](Cc2cc(CN3CCOCC3)on2)C1(C)C`, the INHIBITION was determined as 19.39%.

Regarding `CCc1nc(CN2CCCN(c3ncnc4sccc34)CC2)no1`, the INHIBITION is on record as 37.75%.

Regarding `Clc1ccc(OCCCN2CCOC(Cn3cncn3)C2)cc1` (centres undefined), the INHIBITION was 9.17%.

As for `Cc1nn(C)c(N2CCOCC2)c1CNCc1ccoc1C`, the INHIBITION is listed as 10.4%.

Take `CC(O)(CN1CCN(CCO)CC1)c1cccc(C(F)(F)F)c1` (centres undefined): the INHIBITION was -27.62%.

As for `CS(=O)(=O)c1ccccc1N[C@@H]1c2ccccc2C[C@@H]1O`, the INHIBITION was 54.29%.

Consider `O=C(c1ccc(-n2cccn2)cc1Cl)N1CCCC(O)(CO)C1` (centres undefined), for which the INHIBITION was 21.36%.

Take `Cc1nc(C)n(C2CCCN(C(=O)c3cscn3)C2)n1` (centres undefined): the INHIBITION was -13.94%.

For `Cc1nc(CN2C[C@@H]3CN(C(=O)C4(C#N)CC4)C[C@@H]3C2=O)cs1`, the INHIBITION stood at 25.5%.

On to `COc1ccccc1CC1CCCN(C(=O)c2cn[nH]c2C)C1` (centres undefined), for which the INHIBITION was -62.85%.

`O=C(NCCNc1ncccn1)C1CC(=O)N(CC2CC2)C1` (centres undefined): the INHIBITION was 4.96%.

As to `CN(Cc1ccon1)C(=O)C1CC(=O)N(Cc2ccncc2)C1` (centres undefined), the INHIBITION turned out to be 15.96%.

Regarding `CCN(Cc1cccc(Cl)c1)Cc1ncc(C(C)(C)C)o1`, the INHIBITION was determined as 81.59%.

Regarding `Cc1cnn(CCNC(C)C(=O)Nc2ccc(Cl)cn2)c1` (centres undefined), the INHIBITION is 67.44%.

Regarding `CC(=O)N1C(CN2CCCC2)C[C@@H]2CN(C(=O)c3ccoc3)CC[C@@H]21` (some centres undefined), the INHIBITION came to 4%.

Consider `Cc1ccccc1-c1cncc(C2CCN(C3CCOCC3)CC2)n1`, for which the INHIBITION is 8.63%.

`CCOC(=O)[C@@H]1[C@@H](c2ccccc2)CN2CCN(C(C)=O)C[C@H]12`: the INHIBITION stood at 40.13%.

With `O=C(COc1ccc(Cl)cc1)N1CCOCC1c1ncon1` (centres undefined), the INHIBITION is listed as -29.5%.

With `CCS(=O)(=O)N1CCC2(CN(c3cc(OC)ncn3)C2)C1`, the INHIBITION was 35.37%.

Regarding `Cc1c(-c2cc(C(=O)N3CCc4ncc(Cl)cc4C3)on2)cnn1C`, the INHIBITION is recorded as -30.88%.

As for `Cc1noc(C)c1CN1CC[C@H]2OCC[C@@H](C(=O)N3CCCO3)[C@@H]2C1`, the INHIBITION is -13.8%.

Turning to `Cc1ccc(CN2CCn3c(C(=O)N(C)C)cnc3C2)cc1`, the INHIBITION is recorded as 7.77%.

Consider `c1cnn(-c2ccc(CCNC3CCN(C4CC4)C3)cc2)c1` (centres undefined), for which the INHIBITION is listed as 27.73%.

Turning to `CNC(=O)NC(=O)CCN1CCN(c2nccs2)CC1`, the INHIBITION is 27.2%.

Turning to `Cc1csc2ncc(-c3ccnc(N4CCC[C@H](C(N)=O)C4)n3)c(=O)n12`, the INHIBITION was 43.16%.

For the molecule `COc1cc2[nH]c(=O)c(CN3CCCC3C)cc2c(OC)c1OC` (centres undefined), the INHIBITION was -5.51%.

Turning to `O=C1OCCN1CCc1nc(-c2cc3c4c(c2)CC(=O)N4CCC3)cs1`, the INHIBITION is 78.51%.

For `Cc1ncc(CN2CCC(c3nc4cc(Cl)ccc4o3)CC2)s1`, the INHIBITION amounted to 56.38%.

As for `Cc1ccc(CCC(C)NC2CCN(C(N)=O)CC2)cc1` (centres undefined), the INHIBITION was -5.43%.

For `O=C(C1CCCC1)N1C[C@@H]2CCNC[C@@H]21`, the INHIBITION is 34.79%.

`CCS(=O)(=O)N1CCC2(CCN(Cc3ccc(C)o3)C2)C1` (centres undefined): the INHIBITION came out at 9.53%.

Consider `CCOCc1nn(CC2CC2)c2c1CN(Cc1cccs1)CC2`, for which the INHIBITION was determined as 34.93%.

For the molecule `CCCN1CCN(Cc2cccc(OC)c2)[C@H]2CS(=O)(=O)C[C@H]21`, the INHIBITION is on record as 37.76%.

For the molecule `CCCOC(C)Cn1ccc2[nH]c(=O)c(C#N)cc2c1=O` (centres undefined), the INHIBITION is 59.1%.

Take `Cc1ccccc1OC1CCN(CC(=O)Nc2cn(C)nc2C)CC1`: the INHIBITION is on record as 54.75%.

`O=C(Cc1cccs1)N1CCOCC1c1ccccc1` (centres undefined): the INHIBITION is on record as -26.81%.

`CN(C)c1ccc(NC(=O)NCc2ccc(Cl)s2)cn1`: the INHIBITION amounted to 17.62%.

Consider `Cc1cccc(-n2ncc3c(=O)n(CCN4CCCCC4)cnc32)c1C`, for which the INHIBITION is on record as -34.12%.

Regarding `CS(=O)(=O)Cc1noc(CN2CCc3c(Cl)cccc3C2)n1`, the INHIBITION is -6.67%.

In the case of `COc1cccc(-c2noc3c2CN(c2nc(C)ncc2C)CC3)c1`, the INHIBITION was 36.28%.

On to `CS(=O)(=O)NCCNCc1ccc(Br)s1`, for which the INHIBITION stood at 21.24%.

In the case of `COc1c[nH]c(C(=O)N2CCN(c3cccc(Cl)c3)CC2)cc1=O`, the INHIBITION is listed as 22.88%.

Take `N#CCCN(c1ccc(F)cc1)S(=O)(=O)CC1CCCCO1` (centres undefined): the INHIBITION is recorded as -7.39%.

With `Cc1cccc(N(CCC(N)=O)CC(=O)Nc2cc(Cl)ccc2Cl)c1`, the INHIBITION is given as -10.14%.

For the molecule `Cn1cccc1C(=O)NC[C@H]1C[C@@H]2CN(C(=O)c3ccno3)C[C@H]2O1`, the INHIBITION is on record as 50.32%.

On to `Cc1noc(CCNS(=O)(=O)N2CCCC2c2ccc(C)o2)n1` (centres undefined), for which the INHIBITION is 20.34%.

As to `Cc1cc2nc(SCC(=O)N3CCOCC3)n(CCC(C)C)c(=O)c2[nH]1`, the INHIBITION was 44.15%.

`Cc1nc(C(NS(=O)(=O)N(C)C)c2ccccc2F)no1` (centres undefined): the INHIBITION is -1.56%.

For `CN(Cc1cccs1)c1cc(N2CCCC2CO)ncn1` (centres undefined), the INHIBITION is -25.71%.

Regarding `CCCN(CC1CC1)S(=O)(=O)c1ccc(NC(C)=O)cc1`, the INHIBITION is reported as -13.12%.

In the case of `Cc1ccc(-c2noc(CN3CCc4cncnc4C3)n2)cc1`, the INHIBITION is -49.27%.

With `Cc1oc(C(=O)O)cc1S(=O)(=O)Nc1ccc(Cl)c(F)c1`, the INHIBITION was found to be 56.67%.

`c1cncc(CN2CCCn3nnc(COCC4CC4)c3C2)c1`: the INHIBITION stood at 34.37%.

Consider `Cc1nc(-c2ccsc2)ccc1C(=O)NCCCN1CCOCC1`, for which the INHIBITION is -10.47%.

In the case of `Cc1ccc(CCNC(=O)Nc2cc(C(F)(F)F)c[nH]c2=O)o1`, the INHIBITION is -0.12%.

With `CCN1CCCC(O)(CNCc2ccncc2)C1` (centres undefined), the INHIBITION is given as 50.02%.

Take `COc1ccc(F)cc1CN(CC(N)=O)C(C)C`: the INHIBITION was -21.69%.

As to `COCCN1CCC(c2cncc(-c3cccc(Cl)c3)n2)CC1`, the INHIBITION is recorded as 32.39%.

Turning to `O=c1[nH]c2ccccc2c2c1CCO2`, the INHIBITION is recorded as -66.7%.

Take `C=C(C)C(=O)N1CCC(C(=O)c2cc(C)cnc2N)CC1`: the INHIBITION is reported as 6.57%.

As to `CS(=O)(=O)NCC(=O)N[C@H]1CN(CC2CC2)C[C@@H]1c1ccccc1`, the INHIBITION was 48.93%.

Take `COCCN1CCc2cc(C(=O)NCC3CC3)c(NC(C)C)nc2CC1`: the INHIBITION stood at 25.35%.

For the molecule `OCCNc1cc(-c2ccccc2)ncn1`, the INHIBITION is -7.01%.

`CCOc1ccc(NC(=O)N2CCOC(C(N)=O)C2)cc1C` (centres undefined): the INHIBITION is listed as 6.22%.

In the case of `Cc1cnn(CC2CN(C=C3NN=C(c4occc4C)O3)CCO2)c1` (centres undefined), the INHIBITION is -32.2%.

Regarding `CCCn1cnc2c1CN(S(=O)(=O)c1ccc(F)cc1)[C@H](C(=O)OC)C2`, the INHIBITION amounted to 46.32%.

For the origin of these results see ChEMBL document CHEMBL4513216, “Probing the Open Global Health Chemical Diversity Library for Multistage-Active Starting Points for Next-Generation Antimalarials” (ACS Infect Dis, 2020).
